Assay results reported in the supplement of paper PMC10338343.
± gives the standard deviation. Over roughly 3,700 sequences, “pre-steady-state target cleavage rate” has its median near 0.02; the highest 2% begin near 0.23. This excerpt belongs to a sample that is enriched for the highest values.

The sequences below were run on MILI (PIWIL2) piRISC loaded with Kctd7 piRNA (26 nt) (assay: pre-steady-state target cleavage rate (min^-1); MIWI and MILI are mouse PIWI proteins and EfPiwi is from a freshwater sponge; tags in brackets are library labels; higher = faster piRNA-guided slicing of the target). Conditions: guide: Kctd7 piRNA 5'p-UGUUAAUCUCUCAGAGAAGGUGACAG; auxiliary factor: 500 nM mouse GTSF1.
Description: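 Cleave-'n-Seq: a library of target RNAs (target site embedded in constant flanks, ACAGCATTCCGCGTTAGTGATATCCG... 5' flank; DNA-blocked outside the site) at 0.1 nM was incubated with 1 nM active mouse MILI or MIWI piRISC (synthetic 5'-monophosphorylated piRNA guide) with or without 500 nM mouse GTSF1 at 33 °C for 1 min to 16 h. Uncleaved targets were sequenced and normalised to non-target controls, and the pooled three trials were fitted to a burst-and-steady-state model to give the pre-steady-state cleavage rate (min^-1; k3 is constrained to at most 1e-4). Sequence is the target site only; target names encode pairing extent (gX:gY) and contiguous / 1-mismatch / 2-mismatch / bulge geometry. Fits with R² ≤ 0 are excluded.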

Sequence	pre-steady-state target cleavage rate
UAGUCUGUCACCUUCUCCGAGAGAUUAACA	0.21 ± 0.038
UAGUGACAGACCUUCUCUGAGAGGUUAACA	0.221 ± 0.058
UAGUGUGUCACCUUGUCUGAGAGAUUAACA	0.134 ± 0.021
UAGUCUGUCACCUUCUCUGAGAGAUCAACA	0.114 ± 0.018
UAGUGACUCACCUUCUCUGAGAGAUUAUGA	0.0729 ± 0.012
UAGUGUGUCACCUUCUCUGAGAGAGUUAACA	0.259 ± 0.046
UAGUGACAGUGGAACUCUGAGAGUUAAACA	< 0.0001
UAGUGAGUCACCUUCUUCUGAGAGAUUAACA	0.0918 ± 0.028
UAGUGACAGUCCUUCUCAGAGAGAUUUACA	0.0138 ± 0.0054
UAGUGAGUCACCUUCUCUGAGAGAUUUAACA	0.225 ± 0.04
UAGUGACAGUGGAAGACUGACAGAUUUACA	< 0.0001
UAGUGUGUCACCUUCUCUGAAAGAUUAACA	0.0569 ± 0.011
UAGUGAGUGACCUUCUCUGAGAGAUUAUGA	0.0378 ± 0.011
UAGUCCUGUCACCUUCUCUGAGAGAUUAACA	0.275 ± 0.026
UAGUGACUCACCUUCUCUGAGAGAUUAAAA	0.0677 ± 0.02
UAGUGACUCUCCUUCUGUGAGAGAUUAACA	0.0558 ± 0.01
UAGUGUGUCACCUACACUGAGAGAUUAACA	0.15 ± 0.011
UAGUGACAGUGGAAGAGAGAGAGAUUGAACA	< 0.0001
UAGUGACACAGGUUCUCUGAGAGAUUAACA	0.0267 ± 0.0054
UAGUGACACACCUUCAGUGAGAGAUUAACA	0.0881 ± 0.016
UAGUGUGUCACCUUCUCUGAGAGAUUAAACA	0.214 ± 0.029
UAGUGUGUCACCUUCUCGAGAGAUUAACA	0.0644 ± 0.013
UAGUCUGUCACCUUCUUGAGAGAUUAACA	0.07 ± 0.023

Sequence	pre-steady-state target cleavage rate
UAGUCUGACACCUUCUCUGAGAGUUUAACA	0.109 ± 0.016
UAGUGAGUCACCUUCACAGAGAGAUUAACA	0.0664 ± 0.0081
UAGUGACAGUCCUUCUCUGAGGAGAUUAACA	0.00431 ± 0.0026
UAGUGACUCACCUUCUCUGAGAGAUUCAACA	0.221 ± 0.035
UAGUGAGUCACCUUCUCUGAGAGAUUGACA	0.208 ± 0.042
UAGUGACACACCUUCUCUGAGAGAUUCACA	0.258 ± 0.057
UAGUGACAGACCUUCUCUGAGAAAUUAACA	0.0522 ± 0.015
UAGUGAGUCACCUUCUCUGAGAGUUUAACA	0.277 ± 0.061
UAGUGUGUCACCUUCUCUGAGAGAUUUACA	0.266 ± 0.047
UAGUGAGUCACCUUCUCUGAGAGUUUAUGA	0.275 ± 0.092
UAGUGUGUCUCCUUCUCUGAGACAUUAACA	0.00482 ± 0.0038
UAGUGAGUCAGCUUCUCUGAGAGAUUAACA	0.158 ± 0.013
UAGUGUGUCACCUUUCUCUGAGAGAUUAACA	0.187 ± 0.016
UAGUGACUGUCCUUCUCUGAGAGAUUAACA	0.2 ± 0.016
UAGUCUGUCACCUUCUCUGAGAGAUUAAUA	0.118 ± 0.02
UAGUGUGUCACCUUCUCUGAGAGAUUAACA [g2:g25:cont:t1A]	0.216 ± 0.015
UAGUCUCUCACCUUGUCUGAGAGAUUAACA	0.0068 ± 0.0039
UAGUCUGUCACCUUCUCUGAGAGAUUUAACA	0.245 ± 0.023
UAGUGACAGUGCUUCUCCGAGAGAUUAACA	0.0082 ± 0.0034
UAGUCUGUCACCUUCUCUGAGAGGUUAACA	0.198 ± 0.025
UAGUCUCUCACCUUCUCUGAGAGAUAAACA	0.0206 ± 0.0076
UAGUGUGUCACCUUCUCUGAGAGUUUAACA	0.316 ± 0.078
UAGUGAGUCCCCUUCUCUGAGAGAUUAACA	0.214 ± 0.021

Sequence	pre-steady-state target cleavage rate
UAGUCUGUCUCCUUCUCUGAGAGAUUAUGA	0.0111 ± 0.0041
UAGUGUGUCACCUUCUCUGAGAGAUAUUCA	0.143 ± 0.047
UAGUGACACACCUUCUCUGAGACAUUAACA	0.0514 ± 0.0091
UAGUGAGUCACCUUCUCUGCGAGAUUAACA	0.0952 ± 0.015
UAGUGAGUCACCUUCUCUGAGAGUUUAUCA	0.132 ± 0.049
UAGUCACUCACCUUCUCUGAGAGAUUAACA	0.207 ± 0.0095
UAGUCUGUCACCUUCAGAGAGAGAUUAACA	0.0227 ± 0.0099
UAGUGACACACCUACUCUGAGACAUUAACA	0.0243 ± 0.0072
UAGUGUGUCACCUUCUCUGAGAGAUUCAACA	0.219 ± 0.038
UAGUGAGUCACCUUCUGAGAGAGAUUAACA	0.074 ± 0.011
UAGUCUGUCCACCUUCUCUGAGAGAUUAACA	0.15 ± 0.018
UAGUAUGUCACCUUCUCUGAGAGAUUAACA	0.211 ± 0.019
UAGUCUGUCACCUUCUCUGAGAGAUUCACA	0.265 ± 0.059
UAGUGAGUCACCUUCUCUGAGAGAGUUAACA	0.257 ± 0.044
UAGUGACACACCUUCUCUGAGAGAUUUUCA	0.064 ± 0.02
UAGUGAGUCACCUUCUCUGAGAGAUUACACA	0.187 ± 0.038
UAGUGUGAUCACCUUCUCUGAGAGAUUAACA	0.24 ± 0.018
UAGUGAGUCACCUUCUCUGAAGAGAUUAACA	0.0119 ± 0.0044
UAGUCUGUCACCUUCUCUGAGAGUAUAACA	0.122 ± 0.022
UAGUGACAGUGCUUCUCUGAGAGAAUUAACA	0.0127 ± 0.0041
UAGUGACAGACGUACUCUGAGAGAUUAACA	0.014 ± 0.0034
UAGUCAGUCACCAUCUCUGAGAGAUUAACA	0.171 ± 0.0086
UAGUGACUCACCUUCUCUGAGAGAUUCACA	0.314 ± 0.091

Sequence	pre-steady-state target cleavage rate
UAGUGAGUCACCUUCUCUGAGAGAUUAACU [g2:g24:cont:t1U]	0.288 ± 0.038
UAGUGAGUCACCUUCUCUGAGAGAUAAAGA	0.00919 ± 0.0072
UAGUGUGUCACCUACUCUGAGAGAUUUUGA	0.0414 ± 0.016
UAGUGACUCAUCCUUCUCUGAGAGAUUAACA	0.0582 ± 0.0061
UAGUGAGUCACCUUCUCUGAGAGAUAACA	0.107 ± 0.038
UAGUCUGUCACCUUCUCUGAGAGAUAAACA	0.132 ± 0.022
UAGUGAGUCACGUUCUCUGUGAGAUUAACA	0.0376 ± 0.0033
UAGUGAGUCACCUUCUCUGAGAGAUUUUCA	0.145 ± 0.044
UAGUGACACACCUUGUCUGAGACAUUAACA	0.0978 ± 0.026
UAGUCUGUCACCUCUCUGAGAGAUUAACA	0.208 ± 0.018
UAGUGAGUCACCUUCUCUGAGAGAUUAAACA	0.33 ± 0.049
UAGUCUGUCACCUUCUCUGAGAGAUUAAACA	0.147 ± 0.018
UAGUGACUCACCUUCUCUGAGAGUUAAACA	0.0666 ± 0.014
UAGUCUGUCACCUUCUCUGAGAAAUUAACA	0.143 ± 0.018
UAGUGUGUCACCAACUCUGAGAGAUUUUGA	0.00551 ± 0.0041
UAGUGACACAACCUUCUCUGAGAGAUUAACA	0.155 ± 0.018
UAGUGUGUCACCUUCUCUGAGAGUAUAACA	0.181 ± 0.072
UAGUGUGCUCACCUUCUCUGAGAGAUUAACA	0.205 ± 0.013
UAGUCUGUCACCUUCUCUGAGAAUUAACA	0.0747 ± 0.031
UAGUGAGUCACCUUCUCGAGAGAUUAACA	0.0598 ± 0.015
UAGUGACUCACGUUCUCUGAGAGAUUUACA	0.0554 ± 0.015
UAGUGAGUCACCUUCUCUGAGAGAUUAAUCA	0.292 ± 0.053
UAGUCUGUCACCUUCUCUGAGAGAUUAAUCA	0.258 ± 0.041

Sequence	pre-steady-state target cleavage rate
UAGUGACAGUCCUUCUCUGUGAGAUUAACA	0.033 ± 0.0057
UAGUGACACACCUUCUCUCUGAGAUUAACA	0.00653 ± 0.0037
UAGUGAGACACCUUCUCUGAGAGAUUAACA	0.185 ± 0.011
UAGUGAGUCACCUUCUCUGAGAUAUUAACA	0.115 ± 0.017
UAGUGUGUCACCUUCUCUGAGAAAUUAACA	0.112 ± 0.019
UAGUCUGUCACCUUCUCUGAGAGAUCUAACA	0.258 ± 0.054
UAGUGAGAUCACCUUCUCUGAGAGAUUAACA	0.178 ± 0.015
UAGUCUGUCACCUUCUUCUGAGAGAUUAACA	0.0864 ± 0.021
UAGUGUGUCACCUUCUCUGAGAGAUUCACA	0.239 ± 0.049
UAGUCUGUCACCUUCUCUGUGAGUUUAACA	0.0314 ± 0.0059
UAGUGAGUCACCUUCUCUGAGAGAUAUACA	0.0915 ± 0.025
UAGUGAGUCACCUUCUCUGAGAGAUUAAGA	0.219 ± 0.035
UAGUGUGUCACCUUCUCUGAGAGAUUAAAA	0.108 ± 0.022
UAGUCUCUCACCUUCUCUGAGAGUUUAACA	0.183 ± 0.024
UAGUCUGUCACCAUCACUGAGAGAUUAACA	0.11 ± 0.0083
UAGUGUGUCACCUUCUCUGAGAGUAAAACA	0.194 ± 0.057
UAGUGUGUCACCAUCUCUGAGAGAUUUACA	0.158 ± 0.033
UAGUGUGUCACCUUCUCUCUGAGAUUAACA	0.0138 ± 0.004
UAGUGACACUCCUUCUCUGAGUGAUUAACA	0.00415 ± 0.0032
UAGUGACUCACCUUCUCUGAGAGAUUAUACA	0.114 ± 0.021
UAGUGACACACCUUCUGAGAGAGAUUAUGA	0.0134 ± 0.0078
UAGUGACACACCUUCUCAGAGAGAUUAUGA	0.0269 ± 0.01
UAGUGUGUGCACCUUCUCUGAGAGAUUAACA	0.195 ± 0.021

Sequence	pre-steady-state target cleavage rate
UAGUGAGUCACCUUCUCUGAGAGAUGUAACA	0.312 ± 0.047
UAGUGUGUCACCUUCUGUGAGAGUUUAACA	0.0964 ± 0.027
UAGUCUGUCACCUUCUCUGAGAGAUUAAA	0.13 ± 0.026
UAGUGUGUCACCUUCUCUGAGAGAAUUAACA	0.277 ± 0.048
UAGUGAGUCACCUUCUCUGAGAGAAUUAACA	0.318 ± 0.059
UAGUGUGUCACCCUUCUCUGAGAGAUUAACA	0.104 ± 0.016
UAGUGAGUCACCAUCUCUGACAGAUUAACA	0.0409 ± 0.0068
UAGUGAGUGACCUUGUCUGAGAGAUUAACA	0.0726 ± 0.014
UAGUCUCUCACCUUCUCUGAGUGAUUAACA	0.00476 ± 0.0037
UAGUGAGUCACCUUGUCUGAGAGAUUUUGA	0.0161 ± 0.0098
UAGUGACAGUCCUUCUCUGAGAGAUUAACCA	0.0785 ± 0.0063
UAGUGACUCACCUAGUCUGAGAGAUUAACA	0.0896 ± 0.0089
UAGUGACACAGCUUCUCUGAGAGAUAAACA	0.0211 ± 0.0068
UAGUGACAGACCUUCUCUGUGAGAUAAACA	0.0102 ± 0.0046
UAGUGAGUCUCCUUCACUGAGAGAUUAACA	0.166 ± 0.016
UAGUGUGUCACCUUCUCUGAGAGAUUAACC [g2:g25:cont:t1C]	0.202 ± 0.014
UAGUCUGUCACCUUCUCUGAGAGUUUAACA	0.238 ± 0.04
UAGUGUGUCACCUUCUCUGAGAGAUUAAUCA	0.18 ± 0.032
